This is an account of results in PubChem BioAssay (EPA / NIEHS).

SMILES strings stand for the structures. Inconclusive results are not listed. Active and inactive are the calls of the source. The calls were made as follows: active = hit-call score of the fitted dose curve at least 0.9, where 1 is the maximum; inconclusive = response in the unintended direction; inactive = score below 0.9.

The nature of experiment [1]: ATG_XTT_Cytotoxicity: Cytotoxicity Assessment in the Attagene TRANS-FACTORIAL HepG2 Assay (AID 2283584).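 As to AC50: cells exposed to compound for 24 h before reading; active means loss of viability signal versus DMSO baseline.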 The gist of the method: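 Cells: human HepG2, transiently transfected with MRTU reporter constructs. Exposure 24 h. Readout: XTT, cell number. Baseline/neg ctrl DMSO; loss-of-signal scored.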
Experiment [2] deals with Thyroperoxidase (TPO), gene 54314. Briefly: CCTE_Simmons_AUR_rTPO: CCTE's Amplex UltraRed Assay for Thyroperoxidase (TPO) Inhibition, Simmons Lab (AID 2283662).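 As to AC50: potency for loss of signal meaning inhibition of peroxidase activity.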 In a few lines:
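Cell-free peroxidase activity assay using rat thyroid gland microsomes with excess H2O2 (300 uM) and 25 uM Amplex UltraRed. Compounds tested from 5 nM to 87.5 uM; fluorescence measured after 30 min at 37C, analysed relative to DMSO baseline.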

The nature of experiment [3]: CCTE_Simmons_CellTiterGLO_HEK293T: Viability Assessment in CCTE's Assays for Thyroperoxidase (TPO) Inhibition, Simmons Lab (AID 2283665).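 As to AC50: cells exposed to compound for 24 h before readout; actives reduce ATP signal below DMSO vehicle meaning cytotoxicity.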 In a few lines:
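HEK293T cells in DMEM with 1% FBS, dosed 24 h at 37C with 8 concentrations, 5 nM–87.5 uM final, 0.5% DMSO. ATP measured by CellTiter Glo luminescence; loss of signal vs DMSO, three biological replicates.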

The target of experiment [4] is Luciferin 4-monooxygenase (Photinus pyralis) (UniProt P08659). Briefly: CCTE_Simmons_QuantiLum_inhib_2: CCTE's Firefly Luciferase Inhibition Assay, Simmons Lab (AID 2283767).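 As to AC50: potency for inhibitors that lower luciferase luminescence relative to DMSO.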 The gist of the method: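 Cell-free recombinant firefly luciferase (5 ng/well) in 200mM potassium phosphate with 1 mg/ml BSA, 30 min at 37C with 8 concentrations from 5 nM to 87.5 uM [final], 0.5% DMSO. Luminescence read after D-luciferin (150uM)/dATP (147uM) reagent injection, pH 7.8; triplicates.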
Luciferin 4-monooxygenase (Photinus pyralis), sequence (P08659 whole entry, looked up): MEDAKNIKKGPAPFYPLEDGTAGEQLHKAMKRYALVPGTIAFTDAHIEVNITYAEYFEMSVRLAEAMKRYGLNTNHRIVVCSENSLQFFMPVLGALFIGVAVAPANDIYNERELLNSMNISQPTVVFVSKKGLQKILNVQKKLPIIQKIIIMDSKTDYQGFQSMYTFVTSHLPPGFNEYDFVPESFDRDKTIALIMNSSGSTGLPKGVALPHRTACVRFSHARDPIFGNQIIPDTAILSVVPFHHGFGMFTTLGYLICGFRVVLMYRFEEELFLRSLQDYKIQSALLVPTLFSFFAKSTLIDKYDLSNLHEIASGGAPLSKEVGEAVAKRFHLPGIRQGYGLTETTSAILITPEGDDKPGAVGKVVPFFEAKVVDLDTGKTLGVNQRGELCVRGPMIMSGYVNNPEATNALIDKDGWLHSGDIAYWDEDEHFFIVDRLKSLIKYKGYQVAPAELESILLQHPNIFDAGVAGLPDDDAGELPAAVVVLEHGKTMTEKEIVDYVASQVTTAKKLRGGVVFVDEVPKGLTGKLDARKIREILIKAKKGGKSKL

Experiment [5] deals with Cellular tumor antigen p53 (Homo sapiens) (UniProt P04637). The experiment in a line: TOX21_p53_BLA_p2_ratio: Tox21 HCT-116 p53 Agonism Beta-lactamase Assay, Ratio, Phase 2 (AID 2283592). In a few lines: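 HCT116 p53-bla; 4000 cells/well; 5 h pre-incubation; cpd in DMSO, 217-fold dilution; 16 h 37C/5% CO2; CCF4-AM 2 h RT; Ex 405, Em 460/530 ratio; DMSO = baseline; positive fitting direction.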
Cellular tumor antigen p53 (Homo sapiens), sequence (P04637 whole entry, looked up): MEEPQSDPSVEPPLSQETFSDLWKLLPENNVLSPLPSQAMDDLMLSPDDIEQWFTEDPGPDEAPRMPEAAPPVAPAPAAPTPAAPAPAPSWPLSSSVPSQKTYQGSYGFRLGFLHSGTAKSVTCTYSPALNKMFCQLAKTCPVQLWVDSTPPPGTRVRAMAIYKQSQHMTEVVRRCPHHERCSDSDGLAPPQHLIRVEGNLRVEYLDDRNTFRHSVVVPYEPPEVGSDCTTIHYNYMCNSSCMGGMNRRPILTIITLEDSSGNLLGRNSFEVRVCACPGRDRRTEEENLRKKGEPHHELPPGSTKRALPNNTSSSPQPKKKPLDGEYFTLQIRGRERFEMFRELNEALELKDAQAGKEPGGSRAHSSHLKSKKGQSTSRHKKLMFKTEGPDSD

The nature of experiment [6]: TOX21_p53_BLA_p3_viability: Viability Assessment in the Tox21 HCT-116 p53 Agonism Beta-lactamase Assay, Phase 3 (AID 2283593).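 Also: cells exposed to compound for 16 h before reading.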 In a few lines:
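Cellular ATP was quantified by CellTiter-Glo luminescence, read after 30 min at room temperature. Beforehand, HCT116 cells (4000/well) received compound 5 h post-seeding, 217-fold diluted from DMSO, then incubated 16 h at 37C.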

Experiment [7] addresses Cellular tumor antigen p53 (Homo sapiens) (UniProt P04637). The experiment in a line: TOX21_p53_BLA_p3_ratio: Tox21 HCT-116 p53 Agonism Beta-lactamase Assay, Ratio, Phase 3 (AID 2283596). The gist of the method: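 HCT116 p53-bla cells (4000/well) given compound in DMSO (217-fold dilution) after 5 h, incubated 16 h at 37C. CCF4-AM substrate 2 h at room temperature; 460/530 nm emission ratio, gain fitted against DMSO.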

Experiment [8] can be described thus: TOX21_p53_BLA_p4_viability: Viability Assessment in the Tox21 HCT-116 p53 Agonism Beta-lactamase Assay, Phase 4 (AID 2283597).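 Also: hits lower the luminescence signal meaning cytotoxicity.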 The gist of the method: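 Cells plated, 5 h pre-incubation; DMSO compounds pinned (217-fold dilution); 16 h, 37C/5% CO2; CCF4-AM 2 h RT; CellTiter-Glo 30 min RT; luminescence read.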
Experiment [9] has as its target Cellular tumor antigen p53 (Homo sapiens) (UniProt P04637). Briefly: TOX21_p53_BLA_p5_ratio: Tox21 HCT-116 p53 Agonism Beta-lactamase Assay, Ratio, Phase 5 (AID 2283599). In a few lines: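 Beta-lactamase reporter ratio (blue 460 nm over green 530 nm, 405 nm excitation) after 2 h CCF4-AM loading, in HCT-116 cells exposed 16 h at 37 C to compounds pinned at 217-fold dilution. Increases relative to DMSO baseline scored.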

Experiment [10] is described as follows: TOX21_p53_BLA_p5_viability: Viability Assessment in the Tox21 HCT-116 p53 Agonism Beta-lactamase Assay, Phase 5 (AID 2283600). The gist of the method: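 4000 cells/well; 5 h pre-incubation; DMSO compounds pin-transferred, 217-fold dilution; 16 h, 37C/5% CO2; CCF4-AM 2 h RT; CellTiter-Glo 30 min RT; luminescence.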
Experiment [11] can be described thus: TOX21_p53_BLA_p2_viability: Viability Assessment in the Tox21 HCT-116 p53 Agonism Beta-lactamase Assay, Phase 2 (AID 2283591).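 Also: compound exposure lasted 16 h at 37 °C; actives lower the ATP signal meaning cytotoxicity.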 The gist of the method: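 Cytotoxicity readout: CellTiter-Glo ATP luminescence, 30 min at room temperature, after the beta-lactamase read. Cells were HCT116 exposed 16 h at 37C to compounds pin-transferred at 217-fold dilution from DMSO stocks.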

Experiment [12] in a line: STM_H9_OrnCyssISnorm_ratio: Stemina devTOX quickPredict H9 human embryonic stem cell (hESC)-based Assay for Ornithine (ORN):Cystine (CYSS) Ratio (AID 2283714). In a few lines: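 Steps: H9 hESCs in pluripotent state dosed 72h, medium plus compound renewed every 24h; conditioned medium from the final 24h deproteinized in 40% acetonitrile; ORN and CYSS quantified by UPLC-HRMS with C13 spike-ins; ratio relative to vehicle.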

Consider `Cc1ccc(O)cn1`, for which the call in experiment [1], in [2], in experiment [3] and in experiment [4] was inactive.
As for `CCCCOC(=O)C(C)O` (stereo unspecified), the call in experiment [1], in experiment [5], in [6], in [7], in [8] and in [9] was inactive.
With `F[Si-2](F)(F)(F)(F)F`, the result in [1], in experiment [5], in experiment [6], in experiment [7], in [8] and in [9] was inactive. Moreover, the outcome in [10] was inactive.
Consider `CCCCCCCCCCCCCC[P+](CCCC)(CCCC)CCCC`, for which the AC50 in experiment [1] was 8.53 µM (active); in experiment [2] it was 47.9 µM (active); in experiment [3] it was 4.44 µM (active); in experiment [4] it was 83 µM (active).
As for `CCN=C1C=CC(=C(c2ccc(N(CC)CC)cc2)c2ccc(N(CC)CC)cc2)c2ccccc21`, the AC50 in [11] is 60.4 µM (active); in [5] it was 0.559 µM (active); in [6] it was 66.1 µM (active); in [7] it was 2.8 µM (active); in experiment [8], 45.9 µM (active); in [9], 57.2 µM (active). The AC50 in experiment [10] is 69.4 µM (active); in experiment [2] it was 33.4 µM (active); in experiment [3], 1.72 µM (active); in experiment [12], 0.151 µM (active); in experiment [4] it was 7.95 µM (active).
For the compound `CCOC(OCC)OCC`, the compound was called inactive in experiment [1], in [6], in experiment [9] and in experiment [10].
On to `Cc1cc(=O)[nH]c(C(C)C)n1`, for which the call in [11], in [5], in experiment [6], in experiment [7], in experiment [8] and in experiment [9] was inactive. For the same compound, the outcome in experiment [10] was inactive.
In the case of `O=S(=O)(O)c1ccc(Cl)cc1`, the result in experiment [1], in [11], in experiment [8] and in [10] was inactive.
In the case of `CCC(C)CO` (stereo unspecified), the call in experiment [1], in experiment [5], in experiment [6], in experiment [7], in [9] and in experiment [10] was inactive.
Turning to `CCCCCCCCCCCCCCCCC`, the compound was called inactive in [6], in [7] and in experiment [9].
As to `C=CCOC(=O)CC(C)C`, the result in experiment [1], in experiment [11], in experiment [5], in experiment [6], in [8] and in [9] was inactive. Further, the compound was classed as inactive in experiment [10].
Turning to `CC(C)(C)c1cc(Cc2cc(C(C)(C)C)c(O)c(C(C)(C)C)c2)cc(C(C)(C)C)c1O`, the compound was classed as inactive in experiment [1] and in experiment [4]. In experiment [2], the AC50 is 12.1 µM (active).
